# Bioassay records as filed in PubChem.
# Shown are actives, neighbours in structure and some others; about 7.5% of the full set was active somewhere.
# Rab9 promoter act: qHTS Assay for Rab9 Promoter Activators | Potency, µM (titrated, usually from 9.22 µM), for inactives: at the top dose activation, negative = inhibition, most hits filed as activators | Huh7 Rab9 promoter-luciferase reporter, luminescence, 24 h | actives 2.8% (n = 320,000) | AID 485297, 2010; further: % of control where 0% means no effect; nearly all actives have a fitted effect of over 60% in size
#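 Huh7 cells stably carrying Rab9 promoter–luciferase reporter, plated 1500 cells/well, compound added after 2 h and incubated 24 h at 37 °C; luciferase luminescence then read after 10 min with detection reagent.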
# ELG1 genotox: qHTS screen for small molecules that induce genotoxicity in human embryonic kidney (HEK293T) cells expressing luciferase-tagged ELG1 | HEK293T ELG1-luciferase reporter, luminescence, 16 h | Potency, µM (top dose mostly 46 µM), inactives show at the top dose activity change, positive = activation, most hits filed as activators | actives 1.3% (n = 330,000) | AID 504466, 2011; further: % of control where 0% means no effect; nearly all actives have a fitted effect of over 60% in size
#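 HEK293T cells expressing luciferase-tagged ELG1 were exposed to compound or DMSO vehicle for 16 hr at 37 °C and 5% CO2. Luciferase activity was then measured with ONE-Glo after 30 min at room temperature.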
# SMN2 splice up: qHTS Assay for Enhancers of SMN2 Splice Variant Expression; HEK293 SMN2-luciferase splicing reporter, luminescence, 30-36 h; Potency, µM (top dose mostly 46.1 µM), without a hit: at the top dose activity change, positive = activation, most hits filed as activators; actives 2.8% (n = 210,000); AID 1458, 2008; further: % of control where 0% means no effect; nearly all actives have a fitted effect of over 55% in size
#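 HEK293 cells carry an SMN2 minigene-luciferase reporter in which exon 7 inclusion puts luciferase in frame. Cells were seeded at 2000 cells/well, attached for 10-12 hours, then exposed to compounds for 30-36 hours at 37C before ONE-Glo luminescence.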
# FLuc modulator: qHTS profiling assay for firefly luciferase inhibitor/activator using purifed enzyme and Km concentrations of substrates (counterscreen for miR-21 project); Luciferin 4-monooxygenase (Photinus pyralis), P08659; purified FLuc, Km substrates, luminescence inhibition; Potency, µM (doses to about 57.5 µM), without a hit: top-dose activity change, negative = inhibition, usual class: inhibitors; actives 6.9% (n = 360,000);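 further: plate controls were vehicle for no effect and reference inhibitor for full effect; nearly all actives have a fitted effect of over 55% in size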
# Target sequence (P08659 whole entry, looked up): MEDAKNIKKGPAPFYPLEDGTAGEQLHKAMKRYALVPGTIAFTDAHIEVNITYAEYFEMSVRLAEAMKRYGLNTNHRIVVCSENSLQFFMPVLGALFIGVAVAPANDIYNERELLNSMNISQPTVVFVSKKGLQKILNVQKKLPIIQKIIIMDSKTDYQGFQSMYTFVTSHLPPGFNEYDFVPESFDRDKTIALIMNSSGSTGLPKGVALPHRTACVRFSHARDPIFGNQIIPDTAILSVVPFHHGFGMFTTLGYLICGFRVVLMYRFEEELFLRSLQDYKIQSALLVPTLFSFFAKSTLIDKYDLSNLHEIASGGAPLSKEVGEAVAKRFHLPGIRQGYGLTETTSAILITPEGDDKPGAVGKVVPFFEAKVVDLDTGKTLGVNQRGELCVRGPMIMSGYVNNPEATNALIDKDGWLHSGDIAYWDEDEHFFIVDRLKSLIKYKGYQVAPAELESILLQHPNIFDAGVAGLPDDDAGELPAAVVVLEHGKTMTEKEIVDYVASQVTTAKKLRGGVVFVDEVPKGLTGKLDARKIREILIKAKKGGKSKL
#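 Purified P. pyralis luciferase (10nM final) with 10uM D-luciferin and 10uM ATP (Km levels) in 50mM Tris acetate pH 7.5, 10mM Mg acetate, 0.01% Tween-20, 0.05% BSA; qHTS 6-point titration, ~60 µM downward; luminescence read.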
# NPC1 prom act: qHTS Assay for NPC1 Promoter Activators | AID 485313, 2010 | actives 2.4% (n = 320,000) | Potency, µM (top dose mostly 9.22 µM), for the others: top-dose activation, hits mostly activators | Huh7 NPC1 promoter luciferase reporter, 24 h; further: % of control where 0% means no effect; nearly all actives have a fitted effect of over 60% in size
#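 Luminescence from an NPC1 promoter-driven luciferase reporter in stably transfected Huh7 cells was measured after 24 h compound treatment at 37 °C, followed by 10 min ambient incubation with luciferase detection reagent.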
# * = called active by the depositor; ? = inconclusive; . = no result shown. The call rests on the fitted dose curve; in most records, active means well fitted curve in the direction sought with a large enough effect; inconclusive means small, poorly fitted or top-dose-only effect, or another doubt; inactive means no such curve, though single readings can be large; an effect the other way counts as inactive or inconclusive. Potency means the concentration at half of the fitted maximal effect.
SMILES,Rab9 promoter act,ELG1 genotox,SMN2 splice up,FLuc modulator,NPC1 prom act
CCCc1cc(N2CCCC(C(=O)NCc3ccc4c(c3)OCO4)C2)n2ncnc2n1 (configuration not stated),-4.1%,0.3%,0.1%,4.7%,0.6%
COc1cccc(C(=O)Nc2ccc(C3CC3(Cl)Cl)cc2)c1 (configuration not stated),1.12µM*,?,12.6µM*,2.69µM*,2.24µM*
O=C(CSc1ccccc1F)OCC(=O)N1CCN(C(=O)c2ccco2)CC1,1.8%,0.8%,.,1.7%,-1.3%
C(#CC1CCCC1)c1ccc2c(c1)COc1c3ccccc3nn1-2,1µM*,?,.,3.01µM*,0.891µM*
COc1ccc(Cc2nc3ccc(C(=O)NCCCSC)cc3o2)cc1OC,?,17.5%,.,16.9µM*,?
CCOC(=O)c1ccc(NC(=O)c2nn(C)cc2Br)cc1,?,20.6µM*,24.4%,6.75µM*,?
CC(=O)N1CCN(c2ccc(Nc3ncnc4c3oc3ccccc34)cc2)CC1,12.6%,-10.1%,-43.1%,23.9µM*,18.5%
CN(C)S(=O)(=O)c1cccc(C(=O)OCC(=O)Nc2ccc3c(c2)OCCO3)c1,-2.7%,4.1%,.,?,-3.5%
O=C(CNC(=O)c1ccc(F)cc1)c1ccc(Cl)cc1,1.58µM*,?,.,9.53µM*,3.98µM*
O=S(=O)(NCc1csc(-c2cccs2)n1)c1cccc(C(F)(F)F)c1,-2.2%,-3.3%,.,5.5%,0.3%
Cc1ccc(C(=O)/C=C/C(=O)c2ccc(C)cc2)cc1,1.0%,-10.6%,-105.2%,?,-4.0%
c1ccc(Sc2ncnc3ccccc23)cc1,-0.6%,-12.6%,.,19µM*,0.4%
Cc1c(NC(=O)c2ccc3c(c2)C(=O)N(Cc2ccco2)C3=O)cccc1C(=O)O,-9.1%,0.6%,-7.8%,15.1µM*,0.1%
CCCn1c(SCC(=O)/C(C#N)=C(\C)N)n[nH]c1=O,-9.1%,-0.4%,-11.0%,1.2%,20.0%
C[C@@H]1NC(=O)[C@H](CCC(=O)O)NC(=O)c2cc([N+](=O)[O-])cc(F)c2NCCC[C@@H](C(N)=O)NC1=O,-3.2%,2.5%,7.0%,-0.6%,-3.2%
C/C(=N\NC(=O)Cc1ccc(O)cc1)c1cccnc1,-0.2%,3.1%,.,-2.2%,-0.8%
C=CCn1c(SCC(=O)c2c(C)[nH]c3ccccc23)nnc1-c1ccncc1,-12.5%,-2.7%,7.4%,0.2%,-3.7%
CCCCCCCC(=O)Nc1cc(C(=O)NCCC)ccc1N1CCC2(CC1)CC(c1ccccc1)=NO2,1.8%,-7.2%,.,1.8%,-7.0%
CC1CC(C)(C)NC(=S)N1CCCC(=O)Nc1ccccc1F (configuration not stated),-2.7%,1.8%,6.4%,4.4%,1.4%
O=C(NC1CCCC1)c1cccc(NC(=O)c2ccco2)c1,1.2%,-7.9%,-10.7%,-16.3%,6.7%
CC(C)OC(=O)C[N+](C)(C)CCN1C(=O)C2C(c3ccccc3)C=CC(c3ccccc3)C2C1=O (configuration not stated),-2.2%,0.9%,1.7%,-0.2%,-4.2%
COc1ccc(C(=O)Cn2c(NCCO)nc3ccccc32)cc1,-1.9%,1.2%,-19.1%,-0.6%,-1.4%
O=C(O)CCc1ccc(-c2ccc(Cl)cc2)o1,1.5%,?,-2.9%,15.1µM*,8.1%
Cc1ccc(N(C)C(=O)C2CCN(S(=O)(=O)c3cn(C)cn3)CC2)cc1,.,.,.,-5.2%,.
O=C(COC(=O)c1cccc(NC(=O)c2ccc(Br)cc2)c1)c1ccc(Cl)cc1,.,.,?,2.69µM*,.
SMILES,Rab9 promoter act,ELG1 genotox,SMN2 splice up,FLuc modulator,NPC1 prom act
Cc1ccc(N2C(=O)C3C(C2=O)N2C(c4cccs4)C4C(=O)N(c5ccc(C)cc5)C(=O)C4N2C3c2cccs2)cc1 (configuration not stated),-3.8%,-0.6%,-9.6%,-0.4%,-3.9%
O=C(NNC(=O)c1nn(-c2ccc(F)cc2)ccc1=O)c1ccc(Cl)cc1,8.5%,-4.0%,.,?,3.2%
Cc1nc(-c2ccccn2)nc(N(C)c2ccccc2)c1Cl,-2.0%,-8.9%,.,15.1µM*,-0.5%
CC(=O)CSc1nc2c(c(=O)[nH]c(=O)n2C)n1Cc1ccccc1Cl,-0.3%,16.0%,.,2.6%,-8.1%
Cc1ccc(Cl)cc1NC(=O)CSCc1cnn(-c2ccccc2)c1-n1cccc1,.,.,-29.4%,1.0%,.
Cc1nc2scc(-c3cccs3)c2c(=O)o1,-1.9%,-2.0%,3.2%,-1.2%,-1.6%
N/C(=N\OC(=O)CCc1ccccc1)c1cccc(Br)c1,0.1%,0.6%,-6.3%,16.9µM*,-5.1%
CCOc1ccc(NS(=O)(=O)c2cc(NC(=O)c3ccc(C)cc3)ccc2Cl)cc1,-26.7%,-4.9%,-68.0%,13.5µM*,-29.3%
COc1ccccc1C1CC(=O)N(c2cccc(C(F)(F)F)c2)C2=C1C(=O)OC2 (configuration not stated),.,.,-0.3%,-7.4%,.
O=C(O)c1cc(N/N=C/C=C/c2ccccc2[N+](=O)[O-])ccc1Cl,3.55µM*,?,.,19µM*,1.41µM*
COc1ccc(NC(=O)CNC(c2ccccc2)c2ccccc2)cc1,-0.2%,0.0%,.,1.1%,-0.8%
COc1ccc(-c2cc3ccc(O)c(CN4CCCC4)c3oc2=O)cc1OC,.,.,.,15.1µM*,.
CCCS(=O)(=O)Nc1cc2c(cc1NCc1ccccc1)n(C)c(=O)n2C,.,.,5.62µM*,?,.
O=C(C1CC1)N1N=C(c2ccc(F)cc2)CC1(O)C(F)(F)F (configuration not stated),4.4%,-0.1%,.,1.8%,-2.6%
Cc1oc(-c2nc3ccccc3n2C)cc1C(=O)c1ccccc1,0.316µM*,1.84µM*,1.58µM*,0.379µM*,0.501µM*
O=c1cc(-c2ccc(Cl)cc2)[nH]c2ccccc12,2.1%,0.4%,.,-16.2%,8.9%
Fc1ccc(-c2nnn(Cc3ccc(F)cc3Cl)n2)cc1,20.9%,12.7%,.,?,21.9%
CCn1c(CCNC(=O)c2cccs2)nnc1SCC(=O)Nc1nc(-c2ccccc2)cs1,8.3%,-15.5%,-10.3%,?,7.3%
O=C(COC(=O)C1COc2ccccc2O1)Nc1cccc(F)c1 (configuration not stated),-2.8%,1.1%,.,8.5%,2.3%
O=C(CCCOc1ccc(Cl)cc1Cl)Nc1ccncc1,-0.4%,-0.1%,-21.5%,23.9µM*,-3.1%
O=C(/C=C/c1ccccc1)Nc1cc(NC(=O)/C=C/c2ccccc2)cc(C(=O)O)c1,15.7%,-3.7%,.,13.5µM*,10.5%
Cc1ccc(N2CC(C(=O)Nc3ccccc3C(=O)N3CCOCC3)CC2=O)cc1 (configuration not stated),8.0%,2.3%,.,-0.1%,-2.1%
Cc1cccc(-c2nc3cc([N+](=O)[O-])ccc3o2)c1,1.58µM*,16.4µM*,15.8µM*,1.69µM*,3.55µM*
CCCCOc1ccc(-c2ncc(C(=O)O)c(C)n2)cc1,0.562µM*,11.6%,14.1µM*,2.39µM*,0.501µM*
COc1ccc(/C=C2\SC(=S)N(CC(=O)N(C)C3CCS(=O)(=O)C3)C2=O)cc1 (configuration not stated),-0.3%,3.5%,.,19µM*,13.4%
Cc1ccc(C2=NNC(C(O)C(O)C(O)C(O)CO)S2)cc1 (configuration not stated),11.9%,?,-28.7%,21.3µM*,2.5%
O=C(NCCSc1ccccc1)c1cncc(Br)c1,?,14.6µM*,?,21.3µM*,?
